Test results: PubChem BioAssay (Tox21)
Inconclusive results are not listed. Active and inactive are the calls of the source. Calls come from the whole dose curve; as a rule, active = well fitted cell-killing curve with a large enough effect in the repeat runs; inconclusive = weak or mixed curves, or effect the other way; inactive = flat fitted curve, though single readings scatter.

Experiment: qHTS assay to identify small molecule agonists of the androgen receptor (AR) signaling pathway in the presence of an antagonist - cell viability counter screen (AID 1259379); note: nearly all actives have a fitted effect of over 25% in size
Details: MDA-kb2 viability, CellTiter-Fluor, 16 h; series mostly up to 92.4 µM; activity change, negative = cytotoxicity: at the top concentration
Excerpt: National Center for Advancing Translational Sciences [NCATS]
NIH Chemical Genomics Center [NCGC]
U.S. Environmental Protection Agency [EPA]
National Institutes of Environmental Health Sciences [NIEHS]
National Toxicology Program [NTP]
U.S. Food and Drug Administration [FDA]
Androgen receptor (AR) is an important member of nuclear receptor family. Its signaling plays a critical role in AR-dependent prostate cancer and other androgen related diseases. Considerable attention has been given in the past decades to develop methods to study and screen for the environmental chemicals that have the potential to interfere with metabolic homeostasis, reproduction, developmental and behavioral functions. Therefore AR binding assay for screening against androgen agonists and antagonists can be used to identify potential endocrine disruptors.
MDA-kb2 cells (from ATCC, deposited by Wilson et al.) are human breast carcinoma cells that were stably transfected with a luciferase reporter gene under control of the MMTV promoter that contains response elements for both androgen receptor (AR) and glucocorticoid receptor (GR). This particular screening for measuring luciferase reporter gene activity using MDA-kb2 cells against Tox21 10K library compounds is a confirmation study on agonist mode screening in the presence of AR-antagonist compound (Nilutamide) at 3.0uM final concentration. The cytotoxicity of the compounds was tested in parallel by measuring the cell viability using CellTiter-Fluor assay system (Promega, Madison, WI) in the same wells.
Tox21 Assay Protocol Summary:
MDA-kb2 cells (cells cultured without CO2) were dispensed at 3,000 cells/well in 4uL of culture medium into white wall/solid-bottom 1536-well plates (Corning Life Sciences, Corning, NY) using a Multidrop Combi (Thermo Fisher Scientific Inc., Waltham, MA) dispenser. The assay plates were incubated at 37C and 0% CO2 for 5hr. One uL of 3.0uM (final concentration) Nilutamide or assay buffer was added using two separate tips of Flying Reagent Dispenser (FRD, Aurora Discovery, San Diego, CA). Then 23nL of compounds dissolved in DMSO at 15 concentrations and positive controls were transferred to the assay plates using a Pintool station (Wako, San Diego, CA). The assay plates were incubated at 37C and 0% CO2 for 16 hr. After 15hr incubation at 37C, 1uL/well CellTiter-Fluor reagent (Promega Corporation) was added to each well of the assay plates using FRD. After 1hr incubation at 37C and 0% CO2, the fluorescence signal was measured using a ViewLux plate reader (PerkinElmer, Shelton, CT).
% is set by controls: 0 for no effect and ±100 for the full control effect.

Structure (SMILES) | activity change, negative = cytotoxicity
CC(C)CC(C)(C)C | -3.68% (inactive)
CO[C@@H]1[C@@H](O[C@@H]2O[C@H](C)[C@@H](O[C@H]3C[C@@](C)(O)[C@@H](O)[C@H](C)O3)[C@H](N(C)C)[C@H]2O)[C@@H](CC=O)C[C@@H](C)[C@@H](O[C@@H]2CC[C@H](N(C)C)[C@@H](C)O2)/C=C/C=C/C[C@@H](C)OC(=O)C[C@H]1OC(C)=O | 3.29% [at 42.5 µM] (inactive)
CCC(C(=O)O)c1ccc(N2Cc3ccccc3C2=O)cc1 (stereo not given) | 0.59% [at 42.5 µM] (inactive)
CO[C@@H]1COCC[C@@H]1N[C@@H]1CC[C@@](C(=O)N2CCc3ncc(C(F)(F)F)cc3C2)(C(C)C)C1 | 2.76% (inactive)
CCN(CCCCOC(=O)c1ccc(OC)c(OC)c1)C(C)Cc1ccc(OC)cc1 (stereo not given) | 1.28% [at 42.5 µM] (inactive)
CCOc1ccccc1O | -45.8% (inactive)
CCCCCCCCS | 0.787% (inactive)
CCOC(C)OCC | -0.578% (inactive)
COC(=O)c1cc(Cl)ccc1[N+](=O)[O-] | -2.11% (inactive)
COC=O | 0.257% [at 8.39 µM] (inactive)
Nc1nc(Cl)nc2c1ncn2[C@H]1C[C@H](O)[C@@H](CO)O1 | 1.57% (inactive)
O=C(O)c1cccnc1Nc1cccc(C(F)(F)F)c1 | -0.859% [at 42.5 µM] (inactive)
CC(C)(C)c1cc(C=O)cc(C(C)(C)C)c1O | 1.07% [at 42.5 µM] (inactive)
CCc1ccc2c(c1)C(=O)c1ccccc1C2=O | -1.36% (inactive)
CCCCCO | 1.22% (inactive)
CC(O)C(C)O (stereo not given) | 3.64% (inactive)
N#CCCCC(C#N)CCC#N (stereo not given) | 5.05% (inactive)
CCCCCCCCNC | 0.815% (inactive)
c1ccc(CCNc2nc(-c3ccccc3)cs2)cc1 | -2.47% [at 42.5 µM] (inactive)
CC(O)CN (stereo not given) | -0.195% (inactive)

Structure (SMILES) | activity change, negative = cytotoxicity
C=CC(O)CCCCC (stereo not given) | 2.14% (inactive)
O=C(O)c1ccccc1[N+](=O)[O-] | -0.0823% (inactive)
N#C[C@@H]1CC(F)(F)CN1C(=O)CNC1CC2CCC(C1)N2c1ncccn1 (stereo not given in full) | -0.804% (inactive)
O=C(OCCOCCOCCOC(=O)c1ccccc1)c1ccccc1 | 1.1% (inactive)
CC(C)=CCCC(C)C=O (stereo not given) | 1.28% (inactive)
S=c1[nH][nH]c(=S)s1 | -0.102% (inactive)
Cc1ccc(NC=O)c(C)c1 | 1.93% (inactive)
Cc1c(-c2cccnc2)c2ccccc2n1CCCCC(=O)O | 3.71% (inactive)
CC(C)(C(=O)O)c1ccc(C(O)CCCN2CCC(C(O)(c3ccccc3)c3ccccc3)CC2)cc1 (stereo not given) | -0.341% [at 42.5 µM] (inactive)
CCCCCCCCCC(C)C=O (stereo not given) | 0.754% (inactive)
CCCOC(C)=O | -3.16% (inactive)
Oc1ccc(CCNCCCCCCNCCc2ccccc2)cc1O | -10.2% [at 42.5 µM] (inactive)
O=S(=O)(O)c1cc(Cl)c(Cl)cc1Cl | 0.198% (inactive)
CCCCCCCCCCCCCCCCN | 0.23% [at 42.5 µM] (inactive)
C(/C=C/C=C/Nc1ccccc1)=Nc1ccccc1 | -4.87% (inactive)
O=C(O)c1ccc2cc(O)ccc2c1 | 3.31% (inactive)
CC(C)NC(=O)c1ccccc1N | 0.0305% (inactive)
Cc1nc2sccn2c(=O)c1CCN1CCC(=C(c2ccc(F)cc2)c2ccc(F)cc2)CC1 | -9.59% [at 42.5 µM] (inactive)
N#Cc1ccc(CC(=O)c2cccc(C(F)(F)F)c2)cc1 | -0.377% (inactive)
C/C(=C(\CCO)SS/C(CCO)=C(\C)N(C=O)Cc1cnc(C)nc1N)N(C=O)Cc1cnc(C)nc1N | -0.552% [at 42.5 µM] (inactive)
